This is one part of a sample in which hits are shown more often than they occur.
HT1080NT lethal – kills 2HG-producing HT-1080-NT fibrosarcoma cells | HT-1080-NT fibrosarcoma viability, CellTiter-Glo ATP luminescence, 48 h | Potency, µM (series often up to 46.1 µM), for inactives: at the top dose activity, negative = less viability, usual class: cytotoxic | actives 1.6% (n = 360,000);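 note: NT is the 2HG producing partner of a matched IDH1 knockdown line; potency is the fitted concentration of half-maximal effect; 0% = DMSO-treated cells and -100% = media-only wells without cells; nearly all actives have a fitted effect of over 55% in size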
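Viability of the 2HG-overproducing fibrosarcoma line after 48 hours of compound exposure at 37 degrees C was determined by luminescence with CellTiter-Glo, and concentration-effect curves were then fitted and categorized.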
TDP1 cell CPT – DT40-hTDP1 cell growth loss with CPT; chicken DT40 Tdp1-/-;hTDP1 cells + 20 nM CPT, ATP luminescence, 48 h; Potency, µM (series often up to 46.2 µM), inactives show at the top dose activity change, negative = growth inhibition, usual class: inhibitors; actives 12% (n = 420,000); note: potency is the fitted concentration of half-maximal effect; nearly all actives have a fitted effect of over 55% in size
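Chicken DT40 Tdp1-/- cells complemented with human TDP1, 400 cells/well, exposed to compounds plus 20 nM camptothecin for at least 48 h at 37 C; viability read as ATP content by CellTiter-Glo luminescence.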
IL1B secr inh – inhibitors of inflammasome signaling (IL-1 beta secretion); THP-1 LPS/ATP IL-1B secretion, AlphaLISA, 16 h; stronger effect = lower value; activity change, % at 57.5 µM; actives 4.7% (n = 360,000); in the data active = activity change below about -50%; inconclusive = mostly about -30% to -49%
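THP-1 cells pretreated 1 hr with compounds (up to 57.5 uM final), then stimulated with LPS (250 ng/mL final) plus ATP (1.25 mM final); secreted IL-1B measured by AlphaLISA after 16 hr, decreased signal indicating inhibition.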
ALOX12 inh – inhibitors of human 12S-lipoxygenase ALOX12 | AID 1671190 | actives 1.1% (n = 580,000) | Potency, µM (doses to about 108 µM), inactives show at the top dose activity change, negative = inhibition, actives largely listed as inhibitors | purified 12hLO, xylenol orange hydroperoxide absorbance; note: potency is the fitted concentration of half-maximal effect
Target sequence (P18054 whole entry, looked up): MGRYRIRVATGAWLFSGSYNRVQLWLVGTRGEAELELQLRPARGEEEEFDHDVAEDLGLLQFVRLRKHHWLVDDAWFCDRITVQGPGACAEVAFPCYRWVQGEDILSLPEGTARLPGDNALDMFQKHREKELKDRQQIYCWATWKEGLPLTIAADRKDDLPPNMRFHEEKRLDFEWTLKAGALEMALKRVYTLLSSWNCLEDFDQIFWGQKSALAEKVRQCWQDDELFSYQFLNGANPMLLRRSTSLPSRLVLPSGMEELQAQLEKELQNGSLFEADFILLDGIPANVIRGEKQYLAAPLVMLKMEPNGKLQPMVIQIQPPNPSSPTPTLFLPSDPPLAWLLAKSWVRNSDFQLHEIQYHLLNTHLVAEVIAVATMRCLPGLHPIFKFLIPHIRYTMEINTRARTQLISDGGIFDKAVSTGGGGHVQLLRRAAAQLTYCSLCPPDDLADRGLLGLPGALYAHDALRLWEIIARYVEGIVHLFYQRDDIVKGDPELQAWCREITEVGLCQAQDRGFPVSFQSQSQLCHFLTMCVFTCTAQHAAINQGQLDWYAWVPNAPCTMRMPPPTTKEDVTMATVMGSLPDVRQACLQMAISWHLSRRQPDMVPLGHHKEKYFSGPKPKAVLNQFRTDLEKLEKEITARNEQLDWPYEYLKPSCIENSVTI
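Purified human 12hLO at 150 nM in 25 mM Hepes, 0.01% Triton X-100, pH 7.0, preincubated 15 min at room temperature with compound. Reaction started with 40 uM arachidonic acid, 30 min at room temperature. Hydroperoxide measured by Fe-xylenol orange, 573/405 nm absorbance ratio.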
HT1080 IDH1KD tx – kills HT-1080 cells with IDH1 knockdown; HT-1080 IDH1 knockdown viability, ATP luminescence, 48 h; Potency, µM (titrated, usually from 46.1 µM), inactives show at the top dose activity, negative = toxicity, usual class: cytotoxic; actives 2% (n = 360,000);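 note: potency is the fitted concentration of half-maximal effect; 0% = DMSO wells and -100% = cell-free medium wells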
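% activity derives from luminescence (CellTiter-Glo), normalised to DMSO and no-cell wells. HT-1080-IDH1KD cells, 750/well, had 48 h compound exposure at 37 °C.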
TDP1 cell noCPT – qHTS for Inhibitors of human tyrosyl-DNA phosphodiesterase 1 (TDP1): qHTS in cells in absence of CPT. DT40 Tdp1-/- hTDP1 cells, no CPT, ATP luminescence, 48 h. actives 15% (n = 420,000). Potency, µM (top dose mostly 46.2 µM), inactives show at the top dose activity change, negative = growth inhibition, most hits filed as inhibitors; note: potency is the fitted concentration of half-maximal effect; nearly all actives have a fitted effect of over 55% in size
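Compound effects on proliferation are scored in DT40 Tdp1-/-;hTDP1 cells in the absence of CPT. ATP levels (CellTiter-Glo luminescence) are recorded after a ≥48 hr, 37 °C incubation.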
The depositor's hits bear a star; ? = inconclusive; . = no result shown; [ ] = remark or other dose. Unless noted, calls come from the whole dose curve; as a rule, active = well fitted curve in the direction sought with a large enough effect; inconclusive = small, poorly fitted or top-dose-only effect, or another doubt; inactive = no such curve, though single readings can be large; an effect the other way counts as inactive or inconclusive. Unless noted, % is set by controls: 0 for no effect and ±100 for the full control effect.

SMILES	HT1080NT lethal	TDP1 cell CPT	IL1B secr inh	ALOX12 inh	HT1080 IDH1KD tx	TDP1 cell noCPT
CCCCCCCCCCCCCc1ccccc1	.	.	.	28%[176 µM]	.	.
COCCNC(=O)C1(C)CCCN(Cc2ccc(OC)cc2)C1 (configuration not stated)	?	-34%	27	.	11%	-11%
Cc1c(-c2cc(C(F)F)c3c(C4CC4)nn(CC(=O)O)c3n2)cnn1C	.	.	.	-29%	.	.
O=[N+]([O-])c1ccccc1N/N=C/c1c[nH]c2ccccc12	?	?	-21	?	?	?
CCCCCCCn1c(=O)c(C(=O)OC)c(N)c2ccccc21	?	3.3µM*	-59*	422%	?	3.3µM*
S=c1nc(NCCc2ccccc2Cl)c2ccccc2[nH]1	?	-28%	-6	-3%	?	26µM*
Cc1ccc(-c2nnc(Nc3ccc(CC(N)=O)cc3)c3ccccc23)cc1S(=O)(=O)NCCO	1%	-5%	7	?	3%	12%
CC(=O)N1c2ccc(S(=O)(=O)NCCC(=O)NCCc3ccc(Cl)cc3)cc2CC1C (configuration not stated)	-17%	16µM*	16	-3%	-10%	?
COc1ccc(CNc2nc3ccccc3n2CCN2CCCCC2)cc1	-18%	18µM*	?	?	-21%	21µM*
CCOC(=O)c1c(C2CC2)csc1NC(=O)COC(=O)c1ccc[n+]([O-])c1	1%	-30%	-3	-25%	1%	?
COc1ccccc1N(C)S(=O)(=O)c1ccc(Cl)c(C(=O)NNC(=O)c2ccccc2O)c1	-4%	?	112	3%	-1%	?
C=CCc1c(C)nc2c(OC)cccc2c1Cl	-6%	?	16	-3%	-2%	?
O=C1CCSC2(C(=O)N(Cc3ccc(F)cc3)c3ccccc32)N1c1cccc(F)c1 (configuration not stated)	.	5.2µM*	.	0%	.	3.7µM*
Cc1cc(Cl)ccc1NC(=O)C1CCCN1S(=O)(=O)c1ccc2c(c1)CCCC(=O)N2 (configuration not stated)	.	15µM*	.	-25%	.	8.2µM*
COc1ccccc1CNC(=O)c1ccccc1OCc1ccc(F)cc1	3%	?	14	-19%	2%	?
Cc1ccc(CC(=O)N2CCN(c3cccc(C(F)(F)F)c3)CC2)cc1	5%	23µM*	-5	-10%	-8%	18µM*
CCc1nc(-c2c3n(c(=O)n(Cc4cccc(C#N)c4)c2=O)CCCC3)no1	.	.	.	5%	.	.
CCOc1ccc(C(=O)c2ccncc2)cc1	-4%	-2%	3	0%	-20%	2%
COc1ccc(Cl)cc1NC(=S)NCCC(c1ccccc1)c1ccccc1	3%	23µM*	5	32µM*	1%	23µM*
CCN(CC)CCNC(=O)c1nc(-c2ccc3[nH]ccc3c2)no1	.	.	.	-16%	.	.
CCCSc1nnc(NC(=O)Nc2ccc(C)cc2)s1	10%	?	22	110%	12%	?
C[C@@H]1COc2cc(N3CCCC3)ccc2S(=O)(=O)N1	.	.	.	-4%	.	.
O=C(Cc1ccccc1)Nc1ccccc1Sc1ccccc1	0%	-6%	9	-2%	-20%	1%
Cc1c(C(O)CN2CCN(Cc3ccc4c(c3)OCO4)CC2)c2ccccc2n1C (configuration not stated)	?	?	-10	45µM*	11µM*	-30%
CCOc1ccc(-c2cc(C(=O)NCCCN3CCN(CC)CC3)c3ccccc3n2)cc1	?	?	-71*	7%	?	?
SMILES	HT1080NT lethal	TDP1 cell CPT	IL1B secr inh	ALOX12 inh	HT1080 IDH1KD tx	TDP1 cell noCPT
CC1(C(=O)Nc2cccc3cccnc23)CCN1C(=O)Cc1ccc(Cl)cc1Cl (configuration not stated)	-15%	21µM*	-22	?	-18%	21µM*
O=C1CN(C(=O)c2ccc(Cl)c(S(=O)(=O)N3CCc4ccccc43)c2)c2ccccc2N1	7.3µM*	16µM*	2	-11%	?	21µM*
CN1CCC(N(C)C(=O)c2ccc(Cl)c(S(=O)(=O)N3CCc4ccccc43)c2)CC1	-25%	?	-50*	-27%	-24%	?
O=C(NCc1ccccc1)c1ccc(Cl)c(S(=O)(=O)N2CCCC2)c1	0%	-23%	?	?	0%	18µM*
CC1(C)CC(NC(=O)CCc2ccco2)CC(C)(C)N1	.	.	.	-9%	.	.
Cc1ccc(NS(=O)(=O)c2cc(-c3cnc(C4CC4)o3)ccc2C)cc1Cl	.	7.3µM*	.	?	.	5.2µM*
Cc1c(O)ccc2c(CN(C)CCO)cc(=O)oc12	.	.	.	-4%	.	.
COCC1CN(C(C)=O)CC12CCN(Cc1ccc(F)c(F)c1)CC2 (configuration not stated)	.	.	.	44%	.	.
COc1ccc(C(=O)N/C(=C/c2ccc(Cl)cc2)C(=O)Nc2ccc(C(=O)O)cc2)cc1	6%	16%	-4	-3%	8%	7%
Brc1ccc(-c2cc3n(c2)CCc2ccccc2-3)cc1	.	.	.	-20%	.	.
COc1cc2c(cc1OC)CN(c1ccc(F)cc1[N+](=O)[O-])CC2	-1%	-25%	-67*	?	-11%	?
COc1ccc(-c2nc3c(C#N)c[nH]n3c2NC2CCCCC2)cc1	.	16µM*	.	3%	.	16µM*
O=C(NOCC1CC1)c1ccc(F)c(F)c1Nc1ccc(I)cc1Cl	.	?	.	2%[57.4 µM]	.	15µM*
CSc1ccc(-c2c/c(=N\c3nc(-c4ccccc4)c(C)s3)c3ccccc3o2)cc1	.	.	.	-2%	.	.
O=C(c1ccc(CS(=O)Cc2cccc(Cl)c2)o1)N1CCN(C2CCCCC2)CC1 (configuration not stated)	-12%	-12%	-11	1%	-8%	18%
O=C(CN1CCN(Cc2ccccc2)CC1)Nc1ccc(Br)cc1	9%	?	-8	59%	-3%	21µM*
CO[C@@H]1COCC[C@H]1NC(=O)c1ccc(SCCO)cc1	.	.	.	50%	.	.
OC[C@@H]1CN(Cc2ccc(-c3ccccc3)cc2)C[C@H](n2cnc3c(N4CCOCC4)ncnc32)O1	18µM*	?	-27	-7%	21µM*	?
O=C(CC1(O)C(=O)N(CCc2ccccc2)c2ccccc21)c1ccco1 (configuration not stated)	23%	5.8µM*	15	350%	18%	2.9µM*
CCCNC(=O)COC(=O)c1ccccc1C(=O)c1ccc(Cl)c([N+](=O)[O-])c1	9.2µM*	?	-103*	0%	5.2µM*	10µM*
COc1ccc(-c2nc(NCc3cccc(OC)c3)c3ccccc3n2)cc1	.	.	.	-2%	.	.
O=C(C1CCN(Cc2ccc(F)cc2)CC1)N(CCc1ccccc1)Cc1ccccc1	-30%	23µM*	-89*	?	-28%	16µM*
CC1=C(C(=O)OC(C)C)C(c2ccccc2)NC(=O)N1 (configuration not stated)	.	.	.	44%	.	.
